Experimental data reported in PubChem BioAssay (Tox21).
Unmarked numbers belong to inactive results. Active and inactive are the calls of the source. Calls follow the shape of the dose curve; as a rule, active = well fitted activation curve with a large enough effect in the repeat runs; inconclusive = weak or mixed curves; inactive = flat fitted curve, though single readings scatter.

Assay: A CellTox Green Cytotoxicity Assay to monitor cytotoxicity in HepG2 cells - 0 hour (AID 1224882); also: nearly all actives have a fitted effect of over 35% in size
Conditions: CellTox Green fluorescence; series mostly up to 76.8 µM; cytotoxicity: at the top concentration
Excerpt: National Center for Advancing Translational Sciences [NCATS]
NIH Chemical Genomics Center [NCGC]
U.S. Environmental Protection Agency [EPA]
National Institutes of Environmental Health Sciences [NIEHS]
National Toxicology Program [NTP]
Cell-based models are critical for drug discovery. Determining the natural cytotoxic effects resulting from test compounds is an essential research activity. A CellTox Green Cytotoxicity Assay to monitor cytotoxicity in real time of continues cell culture during 40 hours of the compound treatment was used to screen Tox21 10K library compounds in HepG2 cells. CellTox Green Cytotoxicity Assay is a nonlytic, homogeneous, biofluorescent method to measure cytotoxicity in cell culture after experimental manipulation. The assay system uses a proprietary asymmetric cyanine dye that is excluded from viable cells but preferentially stains the dead cell's DNA. […] Viable cells produce no appreciable increases in fluorescence. Therefore, the fluorescence signal produced by the binding interaction with dead cell DNA is proportional to cytotoxicity.
The mixture of HepG2 cell suspension and reagents were dispensed at 600cells/6 ul/well in 1536-well tissue culture treated black solid bottom plates using a Multidrop dispenser. After the assay plates were incubated at a 37 C/5% CO2 incubator for 5 hours, 23 nL of compounds dissolved in DMSO, positive and negative controls was transferred to the assay plate by a pintool work station. The plates were incubated at 37 C for 40 hours. The fluorescence intensity were measured at 0h, 8h, 16h, 24h, 32h and 40h time points using ViewLux plate reader during compound treatment.
% is scaled to controls: 0 for no effect and ±100 for the full control effect.

Row | SMILES | cytotoxicity | outcome
1 | ClCOCCl | -4.61% | –
2 | BrCC1CO1 (stereo not given) | -8.37% | –
3 | Cc1cccc2sc3nncn3c12 | 3.37% | –
4 | CN(C)C1CCCCC1 | 1.66% | –
5 | CCCCCCCCBr | -6.78% | –
6 | C=CC(=O)OCCN(C)C | -0.132% | –
7 | CC1=C2[C@H]3OC(=O)[C@@H](C)[C@@H]3CC[C@@]2(C)C=CC1=O | -1.75% [at 35.3 µM] | –
8 | CCC1(CC)C(=O)C=CNC1=O | -0.247% [at 35.3 µM] | –
9 | CNC(=O)Oc1cc(C)c(N(C)C)c(C)c1 | 0.222% | –
10 | O=C(O)CBr | -0.0271% | –
11 | N=C(N)[Se] | -3.29% | –
12 | CCc1cc(OC)c(C[C@H](C)N)cc1OC | -8.43% | –
13 | CCCCCCC(=O)CCCCCC/C=C/C[C@@H](O)[C@H](O)[C@@](N)(CO)C(=O)O | -17.7% [at 15.8 µM] | –
14 | CCOc1cc(OP(=S)(OC)OC)nc(CC)n1 | 0.552% | –
15 | CCCCCCCC(=O)Cl | 3.15% | –
16 | CC(Cc1ccccc1)NCCn1cnc2c1c(=O)n(C)c(=O)n2C (stereo not given) | -5.06% | –
17 | CCN1CCCC1CNC(=O)C(O)(c1ccccc1)c1ccccc1 (stereo not given) | -1.07% [at 35.3 µM] | –
18 | CCOC(=O)c1ncn2c1CN(C)C(=O)c1c(I)cccc1-2 | -11% [at 35.3 µM] | –
19 | COC(=O)[C@@H](N)CCCN/C(N)=N/[N+](=O)[O-] | 22.6% [at 35.3 µM] | –
20 | COc1ccccc1OC | 2.15% | –

Row | SMILES | cytotoxicity | outcome
21 | O=C1C2CC=CCC2C(=O)N1SC(Cl)(Cl)Cl (stereo not given) | – | inactive
22 | Cc1ccc2cc(C)ccc2c1 | 0.423% | –
23 | c1ccc2c(c1)CCNC2 | 0.884% | –
24 | CCOP(=S)(OCC)SCCl | 1.41% | –
25 | O=[N+]([O-])CCO | 5.31% | –
26 | CCOC(=O)NC(C)(C)Cc1ccc(Cl)cc1 | 0.532% [at 35.3 µM] | –
27 | C=C(C)[C@H]1CN[C@H](C(=O)O)[C@H]1CC(=O)O | -1.06% [at 35.3 µM] | –
28 | CC[C@@H](CO)NC(=O)[C@@H]1C=C2c3cccc4[nH]cc(c34)C[C@H]2N(C)C1 | 0.374% [at 35.3 µM] | –
29 | CC(Cc1ccccc1)NCCCCl (stereo not given) | -1.05% [at 35.3 µM] | –
30 | CCOC(=O)CCl | -13.4% | –
31 | COc1cccc([C@@]2(O)CCCC[C@@H]2CN(C)C)c1 | -2.51% [at 35.3 µM] | –
32 | CC[C@@H](CO)NC(=O)[C@@H]1C=C2c3cccc4c3c(cn4C)C[C@H]2N(C)C1 | 0.688% [at 35.3 µM] | –
33 | CCNc1nc(NCC)nc(SC)n1 | -7.28% | –
34 | CC(C)[C@]12CC(=O)[C@H](C)[C@H]1C2 | -1.35% | –
35 | CCCOC(=O)Cc1ccc(OCC(=O)N(CC)CC)c(OC)c1 | 2.58% [at 35.3 µM] | –
36 | O=C(Cl)C(Cl)(Cl)Cl | -5.22% | –
37 | CC1N=C(N)OC1c1ccccc1 (stereo not given) | -0.0657% | –
38 | CCCN1CCC[C@@H]2Cc3[nH]ncc3C[C@H]21 | -0.0122% [at 35.3 µM] | –
39 | C=CC1(C)OC(=O)N(c2cc(Cl)cc(Cl)c2)C1=O (stereo not given) | – | inactive
40 | C[C@H](CN1CCOCC1)C(C(=O)N1CCCC1)(c1ccccc1)c1ccccc1 | 1.12% | –
